Several values for one entry are separate records, joined by “and”; a condition that tells them apart may be missing. Identical values can stand only once. Counter-ions that a name gives are not always drawn.
Key:
Assay in all cases: cell viability relative to vehicle control; higher = less cytotoxic
Conditions in all cases: 10 µM
[1] = tested on: K562
Outline: (§1)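 Mutant clones made by CRISPR editing and their isogenic wild-type counterparts, from four leukaemia lines, were exposed to a single 10 µM dose of each library compound for 48 h. The supernatant was then removed and CellTiter-Glo luminescence was read. Viability was reported as percent of the on-plate vehicle control.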

[2] = tested on: MARIMO
Outline: as §1

[3] = tested on: MOLM14
Outline: as §1

[4] = tested on: OCI-AML2
Outline: as §1

Structure (SMILES) | cell viability ([1]; SRSF2 genotype: SRSF2 P95H/wt) | cell viability ([1]; SRSF2 genotype: SRSF2 wt/wt) [%] | cell viability ([2]; SRSF2 genotype: SRSF2 P95H/wt) [%] | cell viability ([2]; SRSF2 genotype: SRSF2 wt/wt) [%] | cell viability ([3]; SRSF2 genotype: SRSF2 P95H/wt) [%] | cell viability ([3]; SRSF2 genotype: SRSF2 wt/wt) [%] | cell viability ([4]; SRSF2 genotype: P95H/wt) [%] | cell viability ([4]; SRSF2 genotype: wt/wt) [%]
CN(C)CCc1c[nH]c2ccc(Cn3cncn3)cc12 [Rizatriptan Benzoate (Maxalt)] | 86.7% and 84.6% | 84.2 | 76.2 | 82.7 | 86.7 | 85.6 | 92.7 | 83.5
O=C(Cn1nnc(-c2ccncc2)c1-c1ccccc1)Nc1ccc(-c2ccccc2)cn1 | 58% and 48.3% | 57.6 | 51.6 | 53.3 | 54.6 | 51.1 | 35.9 | 40.8
O=c1cc(-c2cccc3c2Sc2ccccc2S3)oc(N2CCOCC2)c1 | 98.7% and 93.1% | 91.2 | 105 | 103 | 93.6 | 95.5 | 85.7 | 88.8
CCCc1nn(C)c2c(=O)[nH]c(-c3cc(S(=O)(=O)N4CCN(C)CC4)ccc3OCC)nc12 [Sildenafil citrate] | 100% and 106% | 103 | 106 | 108 | 108 | 111 | 118 | 109
NC(=O)N1c2ccccc2CC(=O)c2ccccc21 [Oxcarbazepine] | 89% and 97.3% | 94.8 | 85.3 | 99.1 | 73.4 | 92.3 | 86 | 86.9
CC(C)=CCC[C@](C)(O[C@@H]1O[C@H](CO)[C@@H](O)[C@H](O)[C@H]1O)[C@H]1CC[C@]2(C)[C@@H]1[C@H](O)C[C@@H]1[C@@]3(C)CC[C@H](O)C(C)(C)[C@@H]3[C@@H](O[C@@H]3O[C@H](CO)[C@@H](O)[C@H](O)[C@H]3O)C[C@]12C [Ginsenoside Rg1] | 95.2% and 91.8% | 101 | 96.7 | 94.4 | 97.5 | 98.4 | 99.5 | 104
C[C@@H]1CC[C@@]2(NC1)O[C@H]1C[C@H]3[C@@H]4CC=C5C[C@@H](O[C@@H]6O[C@H](CO)[C@@H](O[C@@H]7O[C@@H](C)[C@H](O)[C@@H](O)[C@H]7O)[C@H](O)[C@H]6O)CC[C@]5(C)[C@H]4CC[C@]3(C)[C@H]1[C@@H]2C [Khasianine] | 104% and 102% | 103 | 102 | 104 | 104 | 102 | 104 | 107
CCN(CC)c1ccc2c(-c3ccccc3C(=O)O)c3ccc(=[N+](CC)CC)cc-3oc2c1 [Rhodamine B] | 51.1% and 54.3% | 53 | 51.3 | 59.4 | 48.5 | 61 | 58.7 | 49.6
Cc1ccc(C(=O)N(CCCN)[C@@H](c2nc3cc(Cl)ccc3c(=O)n2Cc2ccccc2)C(C)C)cc1 | 0.81% and 1.13% | 0.6 | 0.37 | 0.68 | 0.2 | 0.34 | 0.16 | 0.25
C[C@@H]1CC(=O)NN=C1c1ccc(NN=C(C#N)C#N)cc1 [Levosimendan] | 92.4% and 105% | 99.4 | 68.9 | 86 | 94.7 | 81.7 | 69.8 | 67.1
COc1cccc(-c2cc(NCc3ccc4c(c3)OCO4)nc(N)n2)c1 [Wnt agonist 1] | 9.55% and 31.1% | 26.2 | 8.72 | 9.19 | 7.29 | 4.03 | 11 | 13.1
CCc1ccc(OCc2ccccc2C(=O)Nc2ccc3nc(C)cc(N)c3c2)cc1 | 0.54% and 0.5% | 0.47 | 0.43 | 0.59 | 0.48 | 0.57 | 0.44 | 0.53
Nc1nc2ccc(OC(F)(F)F)cc2s1 [Riluzole (Rilutek)] | 94.3% and 96.3% | 88.4 | 94 | 90.6 | 81.8 | 98.6 | 103 | 94.8
C=CC(=O)Nc1cccc(C)c1Nc1ncc2cc(-c3c(Cl)c(OC)cc(OC)c3Cl)ccc2n1 | 29.7% and 25.7% | 35.1 | 47.6 | 55.7 | 6.84 | 4.93 | 6.53 | 11.9
C=CC(=O)Nc1cccc(Oc2nc(Nc3ccc(N4CCN(C)CC4)cc3)nc3ccsc23)c1 | 16.7% and 14.4% | 49.6 | 31.2 | 43.4 | 0.27 | 0.47 | 0.27 | 0.68
O=C(Nc1ccncc1)c1cc([N+](=O)[O-])ccc1Cl | 102% and 101% | 91.5 | 106 | 102 | 70.5 | 106 | 83.2 | 73.9
COc1cc(O)c(C(=O)Nc2nc(C(=O)NCCN(C(C)C)C(C)C)cs2)cc1OC [Acotiamide] | 101% and 97.3% | 107 | 98 | 108 | 97.5 | 106 | 94.1 | 101
CC(=O)S[C@@H]1CC2=CC(=O)CC[C@]2(C)[C@H]2CC[C@@]3(C)[C@@H](CC[C@@]34CCC(=O)O4)[C@H]12 [spironolactone] | 87.8% and 90.2% | 89.7 | 78.3 | 84.5 | 90.1 | 91.5 | 90.6 | 97.9
CCn1cc(C(=O)O)c(=O)c2ccc(C)nc21 [Nalidixic acid (NegGram)] | 96.8% and 104% | 106 | 107 | 101 | 105 | 109 | 104 | 91.1
CN(NC(=O)CC(=O)NN(C)C(=S)c1ccccc1)C(=S)c1ccccc1 [Elesclomol (STA-4783)] | 28.9% and 15.4% | 51.2 | 11.8 | 21.5 | 0.35 | 0.25 | 2.86 | 12.4
COc1ccc(CCCOC(Cn2ccnc2)c2ccc(OC)cc2)cc1 (stereo unspecified) | 16.1% and 28.8% | 28.9 | 13.8 | 14.8 | 19.7 | 4.26 | 14.6 | 18.9

Structure (SMILES) | cell viability ([1]; SRSF2 genotype: SRSF2 P95H/wt) | cell viability ([1]; SRSF2 genotype: SRSF2 wt/wt) [%] | cell viability ([2]; SRSF2 genotype: SRSF2 P95H/wt) [%] | cell viability ([2]; SRSF2 genotype: SRSF2 wt/wt) [%] | cell viability ([3]; SRSF2 genotype: SRSF2 P95H/wt) [%] | cell viability ([3]; SRSF2 genotype: SRSF2 wt/wt) [%] | cell viability ([4]; SRSF2 genotype: P95H/wt) [%] | cell viability ([4]; SRSF2 genotype: wt/wt) [%]
Nc1ncnc2c1ncn2[C@@H]1O[C@H](CO)[C@@H](O)[C@H]1O [Adenosine (Adenocard)] | 113% and 107% | 108 | 104 | 98.5 | 104 | 114 | 102 | 106
O=C(c1cn(Cc2cncn2Cc2ccc(Br)cc2)cc1-c1cccc2ccccc12)N1CCOCC1 | 48.4% and 62.4% | 47.2 | 34.1 | 36.4 | 35.1 | 39.1 | 25.7 | 32.2
COC(=O)C1=COC(OC2OC(CO)C(O)C(O)C2O)C2C(C)CC(=O)C12O (stereo unspecified) [Hastatoside] | 108% and 101% | 107 | 104 | 99.3 | 108 | 104 | 99.5 | 102
CN(C)c1nc(N(C)C)nc(N(C)C)n1 [Altretamine (Hexalen)] | 99.3% and 102% | 99.7 | 97.3 | 95.2 | 94 | 98.5 | 99.7 | 98.4
Nc1ncnc2c1nc(Br)n2[C@@H]1O[C@@H]2COP(=O)(O)O[C@H]2[C@H]1O [8-Bromo-cAMP] | 66.5% and 72.5% | 66.5 | 86.2 | 96.1 | 65.9 | 60 | 79.8 | 93.2
CCC(CC)CC1(C(=O)Nc2ccccc2SC(=O)C(C)C)CCCCC1 | 94.6% and 96.2% | 103 | 96 | 97.5 | 90.1 | 95.5 | 83.2 | 85.5
CC1(C)CC[C@]2(C(=O)O[C@@H]3O[C@H](CO)[C@@H](O)[C@H](O)[C@H]3O)CC[C@]3(C)C(=CC[C@@H]4[C@@]5(C)CC[C@H](O[C@@H]6O[C@H](C(=O)O)[C@@H](O)[C@H](O)[C@H]6O)C(C)(C)[C@@H]5CC[C@]43C)[C@@H]2C1 [Chikusetsusaponin IVa] | 100% and 103% | 106 | 103 | 114 | 102 | 105 | 104 | 111
O=C(O)Cn1nnc(-c2cc(N3CCC(Oc4cc(F)ccc4Br)CC3)no2)n1 | 106% and 102% | 110 | 101 | 104 | 103 | 103 | 101 | 103
COCCOC(=O)C1=C(C)NC(C)=C(C(=O)OC/C=C/c2ccccc2)C1c1cccc([N+](=O)[O-])c1 (stereo unspecified) [Cilnidipine] | 87.1% and 86.8% | 81.2 | 88.1 | 98.1 | 78.8 | 81.6 | 78.9 | 74.5
CC(C)(C#N)c1ccc(N2C(=O)OCc3cnc4ccc(-c5cnc6ccccc6c5)cc4c32)cc1 | 78.7% and 82.1% | 85.8 | 83 | 92.5 | 66 | 80.2 | 74.5 | 75.7
COc1cc(OCc2cccc(-c3ccccc3)c2C)cc(OC)c1CN1CCCC[C@H]1C(=O)O [PD-1/PD-L1 inhibitor 1] | 87.3% and 92.7% | 100 | 83.7 | 85.2 | 89.8 | 95.3 | 68.2 | 73.2
Cn1cc(-c2ccc3nnc(Sc4ccc5ncccc5c4)n3n2)cn1 | 92% and 94.2% | 96.6 | 90 | 101 | 98 | 99 | 98 | 94.3
CC[C@@](C)(Nc1ccnc(-c2c[nH]c3ncccc23)n1)C(=O)NCC(F)(F)F [Decernotinib (VX-509)] | 98.6% and 99.9% | 104 | 95.1 | 96.2 | 88.8 | 106 | 85.1 | 92.2
Cc1cc(Nc2ncnc3ccc(-c4ccc(CNCCS(C)(=O)=O)o4)cc23)ccc1Oc1ccn2ncnc2c1 [HER2 Inhibitor 1] | 96.3% and 102% | 105 | 107 | 108 | 93 | 101 | 95.7 | 89.6
CC1(C)[C@@H](O[C@H]2O[C@H](C(=O)O)[C@@H](O)[C@H](O)[C@H]2O[C@@H]2O[C@H](C(=O)O)[C@@H](O)[C@H](O)[C@H]2O)CC[C@]2(C)[C@H]3C(=O)C=C4[C@@H]5C[C@@](C)(C(=O)O)CC[C@]5(C)CC[C@@]4(C)[C@]3(C)CC[C@@H]12 [Ammonium Glycyrrhizate] | 97.4% and 102% | 99.3 | 101 | 101 | 106 | 98.9 | 106 | 99
O=C(O)CCn1c(O)c(C2=c3cc(Cl)ccc3=NC2=O)sc1=S | 87.5% and 92.5% | 88.2 | 84.1 | 88.7 | 71.7 | 83.2 | 107 | 116
CN(C)CCCCC(=O)Nc1ccc(NC(=S)NC(=O)c2ccc(C(C)(C)C)cc2)cc1 [Tenovin-6] | 2.61% and 5.21% | 12.4 | 1.49 | 1.85 | 1.6 | 0.76 | 1.27 | 5.3
CC(C)(O)C1CCC(C)(C2C(O)CC3(C)C4CC(OC5OC(CO)C(O)C(O)C5O)C5C(C)(C)C(OC6OCC(O)C(O)C6O)CCC56CC46CCC23C)O1 (stereo unspecified) [Astragaloside A] | 104% and 103% | 99.1 | 109 | 111 | 106 | 107 | 97.2 | 103
COc1ccc([C@@H]2CC(=O)c3c(O)cc(O[C@@H]4O[C@H](CO)[C@@H](O)[C@H](O)[C@H]4O[C@@H]4O[C@@H](C)[C@H](O)[C@@H](O)[C@H]4O)cc3O2)cc1O [Neohesperidin] | 109% and 102% | 100 | 97.2 | 102 | 104 | 109 | 116 | 127
COc1cc(-c2oc3cc(O)cc(O)c3c(=O)c2O)ccc1O [Isorhamnetin] | 87.2% and 88.3% | 86.6 | 83.4 | 92.4 | 71.8 | 79.4 | 81.1 | 89
Clc1ccc(CSC(Cn2ccnc2)c2ccc(Cl)cc2Cl)cc1 (stereo unspecified) [Sulconazole Nitrate] | 57.2% and 61.2% | 62.7 | 46.5 | 43.2 | 45.7 | 44.8 | 40 | 45.1

Source: the supplement of paper PMC10981050
